Where “and” joins values, the source holds several entries; their conditions need not be identical. Identical values can stand only once. Inconclusive results are not listed. Calls of active or inactive are those of the source.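 How the source made its calls, unless noted: active means normalized viability below 100% at a tested concentration; inactive means the rest.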
How the values were obtained:
[1] = viability loss in pontine glioma line – cell-based, SU-DIPG-XIII, MIPE4.0, CellTiter-Glo, qHTS, dose response (AID 1347061; cut-off not given, nearly all actives have AC50 up to about 37 µM;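 further: cells exposed to compound for 48 hours before readout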); conditions: CellTiter-Glo ATP luminescence
[2] = growth inhibition of DIPG cells – cell-based, MIPE4.0 library, CellTiter-Glo luminescence, qHTS (AID 1347066; cut-off not given, nearly all actives have AC50 up to about 30 µM;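 further: cells exposed to compound for 48 hours before readout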); conditions: SU-DIPG-VI viability, CellTiter-Glo ATP luminescence
[3] = viability loss in pontine glioma line – cell-based, SU-DIPG-IV, MIPE4.0, CellTiter-Glo, qHTS, dose response (AID 1347063; cut-off not given, nearly all actives have AC50 up to about 30 µM;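 further: compound exposure lasted 48 hours before the viability readout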); conditions: CellTiter-Glo ATP luminescence
[4] = viability loss in pontine glioma line – cell-based, SU-DIPG-XXV, MIPE5.0, CellTiter-Glo, qHTS, dose response (AID 1347065; cut-off not given, nearly all actives have AC50 up to about 26 µM;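 further: cells exposed to compound for 48 hours before ATP readout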); conditions: CellTiter-Glo ATP luminescence
[5] = JHH-DIPG-1 glioma cell viability, MIPE5.0 library, CellTiter-Glo luminescence, qHTS (AID 1347067; cut-off not given, nearly all actives have AC50 up to about 26 µM;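 further: cells exposed to compound for 48 hours before readout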); conditions: JHH-DIPG-1 glioma viability, CellTiter-Glo ATP luminescence
[6] = viability loss in pontine glioma line – cell-based, SU-DIPG-XIII, MIPE5.0, CellTiter-Glo, qHTS, dose response (AID 1347064; cut-off not given, nearly all actives have AC50 up to about 23 µM;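 on AC50: cells exposed to compound for 48 hours before the viability read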); conditions: CellTiter-Glo ATP luminescence
[7] = growth inhibition of DIPG cells – cell-based, MIPE5.0 library, qHTS (AID 1347068; cut-off not given, nearly all actives have IC50 up to about 30 µM;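 on IC50: cells exposed to compound for 48 hours before viability readout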); conditions: SU-DIPG-XXV viability
[8] = viability loss with induced miR-34 in A549 – imaging, A549 dox-inducible miR-34, nuclei and caspase counts, primary screen (AID 1347080;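 active means compounds whose cell count with miR-34 switched on is under 0.7 times the count with it off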); conditions: A549 miR-34 inducible, Hoechst nuclei count, 48 h
[9] = compounds altering HSF1 focus formation in cells – imaging, Selleck Cancer Library (AID 1347162; in the data active means plate-normalised HSF1 focus index below about 0.46); conditions: human cells, HSF1 nuclear foci imaging, at 10 µM; SSMD: measured here: HSF1 foci SSMD mean; cell count: measured here: cell number; plate-normalised HSF1 focus index: stronger effect = lower value
[10] = MELAS cybrid and Rieske KO viability enhancers – cell-based, MELAS cybrids, Rieske KO mouse fibroblasts, CellTiter-Glo, primary screen (AID 1508586;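 active means mean z-score across replicates of 1.96 or higher in either the MELAS or the Rieske mutant cell line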;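 further: z relative to plate mean and SD of compound and empty wells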); conditions: low glucose
[11] = drug combination growth inhibition, ovarian cancer – cell-based, oncology-focused library, rucaparib conditional, profiling panel (AID 1508598); conditions: patient-derived ovarian cancer cells, CellTiter-Glo viability, 144 h, stronger effect = lower value
[12] = viability loss in pontine glioma line – cell-based, JHH-DIPG-1, MIPE4.0, CellTiter-Glo, qHTS, dose response (AID 1347062; cut-off not given, nearly all actives have AC50 up to about 27 µM); conditions: JHH-DIPG-1 viability, CellTiter-Glo ATP luminescence
[13] = stronger effect = lower value, cell number ratio, induced over uninduced
[14] = measured here: relative caspase fold change +Dox/-Dox
[15] = measured here: total cells with miR-34 induction, stronger effect = lower value
[16] = measured here: total cells without miR-34 induction
[17] = MELAS cybrid survival, CellTiter-Glo 48 h, stronger effect = higher value
[18] = Rieske KO mouse fibroblast survival, CellTiter-Glo 72 h
[19] = at 0.000305 µM, OCI-C5x cells, with rucaparib 10 µM, 100% = cells with rucaparib alone
[20] = at 0.000305 µM, OCI-C5x cells, without rucaparib
[21] = at 0.000305 µM, OCI-P5x cells, with rucaparib 20 µM, 100% = cells with rucaparib alone
[22] = at 0.000305 µM, OCI-P5x cells, without rucaparib
[23] = at 0.00122 µM, OCI-C5x cells, with rucaparib 10 µM, 100% = cells with rucaparib alone
[24] = at 0.00122 µM, OCI-C5x cells, without rucaparib
[25] = at 0.00122 µM, OCI-P5x cells, with rucaparib 20 µM, 100% = cells with rucaparib alone
[26] = at 0.00122 µM, OCI-P5x cells, without rucaparib
[27] = at 0.00488 µM, OCI-C5x cells, with rucaparib 10 µM, 100% = cells with rucaparib alone
[28] = at 0.00488 µM, OCI-C5x cells, without rucaparib
[29] = at 0.00488 µM, OCI-P5x cells, with rucaparib 20 µM, 100% = cells with rucaparib alone
[30] = at 0.00488 µM, OCI-P5x cells, without rucaparib
[31] = at 0.0195 µM, OCI-C5x cells, with rucaparib 10 µM, 100% = cells with rucaparib alone
[32] = at 0.0195 µM, OCI-C5x cells, without rucaparib
[33] = at 0.0195 µM, OCI-P5x cells, with rucaparib 20 µM, 100% = cells with rucaparib alone
[34] = at 0.0195 µM, OCI-P5x cells, without rucaparib
[35] = at 0.0781 µM, OCI-C5x cells, with rucaparib 10 µM, 100% = cells with rucaparib alone
[36] = at 0.0781 µM, OCI-C5x cells, without rucaparib
[37] = at 0.0781 µM, OCI-P5x cells, with rucaparib 20 µM, 100% = cells with rucaparib alone
[38] = at 0.0781 µM, OCI-P5x cells, without rucaparib
[39] = at 0.313 µM, OCI-C5x cells, with rucaparib 10 µM, 100% = cells with rucaparib alone
[40] = at 0.313 µM, OCI-C5x cells, without rucaparib
[41] = at 0.313 µM, OCI-P5x cells, with rucaparib 20 µM, 100% = cells with rucaparib alone
[42] = at 0.313 µM, OCI-P5x cells, without rucaparib
[43] = at 1.25 µM, OCI-C5x cells, with rucaparib 10 µM, 100% = cells with rucaparib alone
[44] = at 1.25 µM, OCI-C5x cells, without rucaparib
[45] = at 1.25 µM, OCI-P5x cells, with rucaparib 20 µM, 100% = cells with rucaparib alone
[46] = at 1.25 µM, OCI-P5x cells, without rucaparib
[47] = at 5 µM, OCI-C5x cells, with rucaparib 10 µM, 100% = cells with rucaparib alone
[48] = at 5 µM, OCI-C5x cells, without rucaparib
[49] = at 5 µM, OCI-P5x cells, with rucaparib 20 µM, 100% = cells with rucaparib alone
[50] = at 5 µM, OCI-P5x cells, without rucaparib

Cc1cccc2c1CC[C@H](CN1CCC(c3c(Cl)cccc3Cl)CC1)C[C@@H]2O
inactive: outcome [1] | outcome [2]

C[C@@H](NCc1cc2ccccc2[nH]1)c1cccc2ccccc12
inactive: outcome [1] | outcome [3] | outcome [2]
active: AC50 [4] 26.3 µM | AC50 [5] 14.8 µM

COc1ccc(COc2cc3oc(=O)c4cc(C(C)O)ccc4c3cc2OC)cc1 (stereo not given)
inactive: outcome [1] | outcome [6] | outcome [4] | outcome [7] | fold change [8, 13] 0.923 | plate-normalised HSF1 focus index [9] 0.961 | z-score [10, 17] -0.463 | viability [11, 19] 108% | viability [11, 20] 122% | viability [11, 21] 103% | viability [11, 23] 119% | viability [11, 24] 114% | viability [11, 25] 108% | viability [11, 27] 121% | viability [11, 28] 104% | viability [11, 30] 101% | viability [11, 31] 118% | viability [11, 32] 118% | viability [11, 35] 122% | viability [11, 36] 114% | viability [11, 37] 103% | viability [11, 39] 113% | viability [11, 40] 100% | viability [11, 41] 102% | viability [11, 43] 126% | viability [11, 44] 107% | viability [11, 45] 103% | viability [11, 47] 132% | viability [11, 48] 130%
7360: cell count [8, 15]
0.921: z-score [10, 18]
7980: cell count [8, 16]
active: viability [11, 22] 97.5% | viability [11, 26] 98% | viability [11, 29] 98.6% | viability [11, 33] 99.9% | viability [11, 34] 98.3% | viability [11, 38] 96% | viability [11, 42] 92.5% | viability [11, 46] 94.4% | viability [11, 49] 92.1% | viability [11, 50] 90.6%
-0.619: SSMD [9]
1.45: fold change [8, 14]
7240: cell count [9]

Cc1c(NC(=O)c2ccc(C(C)(C)C)cc2)cccc1-c1cn(C)c(=O)c(Nc2ccc(C(=O)N3CCOCC3)cc2)n1
-0.156: z-score [10, 18]
5460: cell count [8, 15]
0.695: fold change [8, 14]
active: AC50 [3] 10.5 µM
4900: cell count [8, 16]
inactive: outcome [1] | outcome [2] | outcome [7] | fold change [8, 13] 1.11 | z-score [10, 17] -0.54

O=c1cc(-c2ccc(O)c(O)c2)oc2cc(O)cc(O)c12
inactive: outcome [1] | outcome [3] | outcome [2] | fold change [8, 13] 0.817 and 1 and 0.947 | z-score [10, 17] -0.397 and 1.32
7040 and 6030 and 8740: cell count [8, 15]
-0.97 and -0.213: z-score [10, 18]
8620 and 6020 and 9220: cell count [8, 16]
1.18 and 0.969 and 1.11: fold change [8, 14]

CCC(=O)OCC(=O)[C@@]1(OC(=O)CC)[C@@H](C)C[C@H]2[C@@H]3CCC4=CC(=O)C=C[C@]4(C)[C@@]3(F)[C@@H](O)C[C@@]21C
active: AC50 [1] 0.00935 µM | AC50 [3] 2.35 µM

O=c1c2ccccc2nc2n1CCc1c-2[nH]c2ccccc12
6990 and 8230: cell count [8, 16]
inactive: outcome [1] | outcome [12] | outcome [2] | fold change [8, 13] 0.916 and 0.956 | z-score [10, 17] -0.312
6410 and 7870: cell count [8, 15]
0.977 and 0.922: fold change [8, 14]
0.166: z-score [10, 18]

Cc1ccc2c(c1)c1c(n2CCc2ccc(C)nc2)CCN(C)C1
inactive: outcome [1] | outcome [3] | outcome [2]

CCn1c(-c2nonc2N)nc2c(C#CC(C)(C)O)ncc(OC[C@H]3CCCNC3)c21
1.18: SSMD [9]
6930: cell count [9]
active: AC50 [1] 16.6 µM | AC50 [3] 7.43 µM | AC50 [6] 2.63 µM | AC50 [4] 2.35 µM | IC50 [7] 16.6 µM | viability [11, 21] 98.8% | viability [11, 22] 93.1% | viability [11, 26] 99.7% | viability [11, 30] 99.7% | viability [11, 37] 89.1% | viability [11, 41] 85.8% | viability [11, 45] 72.5% | viability [11, 46] 90.8% | viability [11, 47] 94.5% | viability [11, 49] 67.2% | viability [11, 50] 68.3%
inactive: plate-normalised HSF1 focus index [9] 1.06 | viability [11, 19] 119% | viability [11, 20] 119% | viability [11, 23] 129% | viability [11, 24] 125% | viability [11, 25] 100% | viability [11, 27] 133% | viability [11, 28] 119% | viability [11, 29] 109% | viability [11, 31] 118% | viability [11, 32] 125% | viability [11, 33] 107% | viability [11, 34] 109% | viability [11, 35] 124% | viability [11, 36] 119% | viability [11, 38] 101% | viability [11, 39] 113% | viability [11, 40] 131% | viability [11, 42] 109% | viability [11, 43] 114% | viability [11, 44] 136% | viability [11, 48] 128%

COc1cc2ncnc(Nc3cc(Br)c(O)c(Br)c3)c2cc1OC
active: AC50 [3] 2.35 µM
inactive: outcome [1] | outcome [2]

O=C(C1CC1)N1CC[C@@H](Cn2c(-c3ccc(-c4ccc5occc5c4)cc3)nc3cnccc32)C1
active: AC50 [4] 18.6 µM
inactive: outcome [1] | outcome [2] | outcome [7]

CN(C)c1cc(NC(=O)CNC(C)(C)C)c(O)c2c1C[C@H]1C[C@H]3[C@H](N(C)C)C(=O)C(C(N)=O)=C(O)[C@@]3(O)C(=O)C1=C2O
0.0397: z-score [10, 18]
inactive: outcome [1] | outcome [12] | outcome [2] | z-score [10, 17] 0.577

CC(=O)N1CCN(c2ccc(OCc3nn(C)c(C)c3-c3cccc4c(CCCOc5cc(C)c(Cl)c(C)c5)c(C(=O)O)n(Cc5cccnc5)c34)cc2)CC1
active: AC50 [3] 23.5 µM | AC50 [2] 20.9 µM
inactive: outcome [1]

N#Cc1ccc(NC(=O)Nc2ccccc2Br)c2n[nH]nc12
7440: cell count [9]
-0.0129: SSMD [9]
inactive: outcome [1] | outcome [4] | plate-normalised HSF1 focus index [9] 1
